In publication PMC12215968 one finds cross-linked residues data, which are given here for 4 substances.

Chain of CCT7 (Q99832 whole entry): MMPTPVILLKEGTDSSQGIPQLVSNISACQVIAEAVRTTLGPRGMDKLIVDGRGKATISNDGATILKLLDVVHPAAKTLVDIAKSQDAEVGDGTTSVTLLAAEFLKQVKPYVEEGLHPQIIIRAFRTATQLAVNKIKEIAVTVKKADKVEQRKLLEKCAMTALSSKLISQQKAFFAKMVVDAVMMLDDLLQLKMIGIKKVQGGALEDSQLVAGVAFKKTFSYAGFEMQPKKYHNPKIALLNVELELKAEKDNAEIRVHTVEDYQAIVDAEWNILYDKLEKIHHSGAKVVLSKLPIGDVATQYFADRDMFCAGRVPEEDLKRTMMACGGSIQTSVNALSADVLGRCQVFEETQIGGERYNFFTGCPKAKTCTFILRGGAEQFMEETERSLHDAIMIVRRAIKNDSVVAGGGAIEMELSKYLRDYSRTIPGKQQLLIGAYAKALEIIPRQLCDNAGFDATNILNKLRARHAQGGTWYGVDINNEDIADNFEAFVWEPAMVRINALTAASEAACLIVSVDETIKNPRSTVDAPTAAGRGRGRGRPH
Chain of CCT8, P50990 (P50990 whole entry): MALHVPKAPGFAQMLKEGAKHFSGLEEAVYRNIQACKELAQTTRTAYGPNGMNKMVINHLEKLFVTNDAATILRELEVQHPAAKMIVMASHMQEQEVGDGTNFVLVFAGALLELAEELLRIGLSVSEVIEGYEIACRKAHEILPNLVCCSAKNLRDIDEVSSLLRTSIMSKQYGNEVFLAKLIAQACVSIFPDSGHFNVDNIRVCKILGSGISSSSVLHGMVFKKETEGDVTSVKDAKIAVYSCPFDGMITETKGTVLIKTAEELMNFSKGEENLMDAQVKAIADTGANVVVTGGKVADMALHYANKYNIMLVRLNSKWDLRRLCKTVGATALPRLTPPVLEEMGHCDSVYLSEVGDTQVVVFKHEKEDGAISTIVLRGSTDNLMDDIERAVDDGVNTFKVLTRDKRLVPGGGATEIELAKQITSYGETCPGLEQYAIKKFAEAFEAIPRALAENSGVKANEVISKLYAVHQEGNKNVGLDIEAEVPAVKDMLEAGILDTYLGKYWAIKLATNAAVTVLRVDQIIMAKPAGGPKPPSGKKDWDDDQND
Chain of CCT2, P78371 (P78371 whole entry): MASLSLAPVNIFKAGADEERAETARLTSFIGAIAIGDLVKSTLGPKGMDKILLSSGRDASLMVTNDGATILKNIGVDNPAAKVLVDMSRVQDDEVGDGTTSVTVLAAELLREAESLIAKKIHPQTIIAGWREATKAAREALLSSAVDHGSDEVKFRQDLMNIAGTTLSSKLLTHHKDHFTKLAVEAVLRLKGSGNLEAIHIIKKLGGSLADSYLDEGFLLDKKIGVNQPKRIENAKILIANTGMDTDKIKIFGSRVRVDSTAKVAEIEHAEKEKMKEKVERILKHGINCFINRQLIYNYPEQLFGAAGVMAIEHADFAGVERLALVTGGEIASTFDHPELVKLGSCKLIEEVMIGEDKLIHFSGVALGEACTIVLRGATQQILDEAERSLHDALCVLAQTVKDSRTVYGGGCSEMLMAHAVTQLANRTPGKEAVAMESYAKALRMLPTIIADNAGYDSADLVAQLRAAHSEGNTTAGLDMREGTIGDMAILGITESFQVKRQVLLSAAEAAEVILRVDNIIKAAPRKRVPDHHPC
Chain of CCT5, P48643 (P48643 whole entry): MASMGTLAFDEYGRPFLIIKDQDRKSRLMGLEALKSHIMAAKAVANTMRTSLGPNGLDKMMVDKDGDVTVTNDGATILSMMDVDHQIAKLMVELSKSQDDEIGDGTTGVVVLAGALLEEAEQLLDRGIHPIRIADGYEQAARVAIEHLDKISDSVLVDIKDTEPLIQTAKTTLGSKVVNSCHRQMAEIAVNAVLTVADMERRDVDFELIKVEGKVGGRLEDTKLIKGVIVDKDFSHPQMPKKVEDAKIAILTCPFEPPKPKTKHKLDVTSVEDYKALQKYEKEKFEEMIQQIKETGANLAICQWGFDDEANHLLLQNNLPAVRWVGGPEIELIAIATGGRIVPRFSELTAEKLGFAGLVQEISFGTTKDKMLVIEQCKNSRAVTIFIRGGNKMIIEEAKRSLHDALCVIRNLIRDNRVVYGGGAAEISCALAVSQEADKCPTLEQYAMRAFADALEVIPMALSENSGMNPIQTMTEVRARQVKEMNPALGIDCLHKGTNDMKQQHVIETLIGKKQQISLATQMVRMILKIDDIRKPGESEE
Chain of VBP1, P61758 (P61758 whole entry): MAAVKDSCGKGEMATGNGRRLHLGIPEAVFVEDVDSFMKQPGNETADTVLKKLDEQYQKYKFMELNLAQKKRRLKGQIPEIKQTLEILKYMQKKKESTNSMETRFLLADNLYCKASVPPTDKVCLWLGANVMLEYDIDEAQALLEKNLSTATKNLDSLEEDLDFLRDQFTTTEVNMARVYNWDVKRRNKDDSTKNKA

This assay has as its target CCT7 (UniProt Q99832). Put plainly: cross-linking mass spectrometry. The following applies: TSTO, in cells.
On to CCT8, P50990, for which the cross-linked residues entry is “K270 - K280”. On to CCT5, P48643, for which the cross-linked residues result is listed as “K232 - K250”. Turning to CCT2, P78371, the cross-linked residues result was “K248 - K250”.

Turning to VBP1, P61758, the cross-linked residues result is listed as “K189 - K292”.
